The record followed here is PubChem BioAssay (EPA / NIEHS).

Experiment [1] can be described thus: BSK_CASM3C_SRB: Viability Assessment in the BioMAP Diversity Plus: CASM3C Assay (AID 2283050).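 Also: cells exposed to compound for 24 h.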 Conditions: primary human coronary artery smooth muscle cells.
Read-out in experiment [2]: Thrombomodulin, THBD (gene 7056)
The experiment in a line: BSK_CASM3C_Thrombomodulin: BioMAP Diversity Plus: CASM3C Assay for Thrombomodulin Biomarker Activity (AID 2283051).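 Also: thrombomodulin protein level measured by ELISA 24 h after dosing.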 Conditions: primary human coronary artery smooth muscle cells; actives raise or lower the signal.

Read-out in experiment [3]: Tissue Factor, F3 (gene 2152)
The experiment in a line: BSK_CASM3C_TissueFactor: BioMAP Diversity Plus: CASM3C Assay for Tissue Factor Biomarker Activity (AID 2283052).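 Also: cell surface tissue factor protein level read by ELISA.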 Conditions: primary human coronary artery smooth muscle cells; actives raise or lower the signal.

Read-out in experiment [4]: Interferon-gamma inducible Protein 10 (IP10), CXCL10 (gene 3627)
The experiment is described as follows: BSK_hDFCGF_IP10: BioMAP Diversity Plus: hDFCGF Assay for Interferon-gamma inducible Protein 10 (IP10) Biomarker Activity (AID 2283053). Conditions: primary human foreskin fibroblasts; actives raise or lower the signal. Put shortly:
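Primary human foreskin fibroblasts exposed to chemicals for 24 h. IP-10 measured by ELISA; changes fitted bidirectionally against DMSO baseline.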

Read-out in experiment [5]: Urokinase-type plasminogen activator receptor (uPAR), PLAUR (gene 5329)
The experiment is described as follows: BSK_CASM3C_uPAR: BioMAP Diversity Plus: CASM3C Assay for Urokinase-type plasminogen activator receptor (uPAR) Biomarker Activity (AID 2283054).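 Also: cell-surface uPAR protein level quantified by ELISA.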 Conditions: primary human coronary artery smooth muscle cells; actives raise or lower the signal.

Read-out in experiment [6]: Vascular cell adhesion molecule 1 (VCAM1), VCAM1 (gene 7412)
The experiment is described as follows: BSK_CASM3C_VCAM1: BioMAP Diversity Plus: CASM3C Assay for Vascular cell adhesion molecule 1 (VCAM1) Biomarker Activity (AID 2283055).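 Also: VCAM-1 protein level quantified by ELISA on the cells.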 Conditions: primary human coronary artery smooth muscle cells; actives raise or lower the signal.

Read-out in experiment [7]: Collagen III, COL3A1 (gene 1281)
The experiment in a line: BSK_hDFCGF_CollagenIII: BioMAP Diversity Plus: hDFCGF Assay for Collagen III Biomarker Activity (AID 2283056). As to conditions: primary human foreskin fibroblasts; actives raise or lower the signal. The gist of the method: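 ELISA readout of Collagen III in human dermal (foreskin) fibroblasts, taken 24 h post-treatment. Gain or loss relative to DMSO vehicle fitted in both directions.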

Read-out in experiment [8]: Epidermal growth factor receptor (EGFR), EGFR (gene 1956)
The experiment is described as follows: BSK_hDFCGF_EGFR: BioMAP Diversity Plus: hDFCGF Assay for Epidermal growth factor receptor (EGFR) Biomarker Activity (AID 2283057). As to conditions: primary human foreskin fibroblasts; actives raise or lower the signal. Put shortly: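 Primary human foreskin fibroblasts (hDFCGF system), sampled 24 h after dosing; EGFR quantified by ELISA. Bidirectional fit relative to DMSO baseline; SRB total-protein staining in parallel cultures for cytotoxicity.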

Read-out in experiment [9]: Interleukin-8 (IL8), CXCL8 (gene 3576)
The experiment in a line: BSK_hDFCGF_IL8: BioMAP Diversity Plus: hDFCGF Assay for Interleukin-8 (IL8) Biomarker Activity (AID 2283058). As to conditions: primary human foreskin fibroblasts; actives raise or lower the signal. Put shortly:
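IL-8 levels read by ELISA at 24 hours after dosing human skin fibroblast cultures. Parallel SRB staining assessed overt cytotoxicity, and gain or loss of signal was fitted against DMSO control.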

Experiment [10] can be described thus: BSK_hDFCGF_Proliferation: Cell Proliferation Assessment in the BioMAP Diversity Plus: hDFCGF Assay (AID 2283059).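 Also: curves fitted for both rise and fall of signal versus DMSO baseline.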 Conditions: primary human foreskin fibroblasts. The gist of the method: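 This proliferation readout used SRB total-protein staining of human foreskin fibroblasts […], normalized to DMSO with bidirectional curve fitting.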
Read-out in experiment [11]: Macrophage colony-stimulating factor (MCSF), CSF1 (gene 1435)
The experiment is described as follows: BSK_hDFCGF_MCSF: BioMAP Diversity Plus: hDFCGF Assay for Macrophage colony-stimulating factor (MCSF) Biomarker Activity (AID 2283060). As to conditions: primary human foreskin fibroblasts; actives raise or lower the signal. Put shortly: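 M-CSF levels read by ELISA at 24 h post-dosing in human skin fibroblasts. Parallel cultures stained with SRB assessed cytotoxicity at the same time point; response fitted in both directions against the DMSO baseline.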

Experiment [12] in a line: BSK_hDFCGF_SRB: Viability Assessment in the BioMAP Diversity Plus: hDFCGF Assay (AID 2283061).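 Also: cells exposed to compound for 24 h before the read.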 Conditions: primary human foreskin fibroblasts. Put shortly: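 Viability was read as total protein: after 10% TCA fixation, wells were stained with 0.1% sulforhodamine B and read at 560 nm. Primary human foreskin fibroblasts were dosed for 24 h, with bidirectional fitting versus DMSO.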

Read-out in experiment [13]: TIMP metallopeptidase inhibitor 1 (TIMP1), TIMP1 (gene 7076)
The experiment in a line: BSK_hDFCGF_TIMP1: BioMAP Diversity Plus: hDFCGF Assay for TIMP metallopeptidase inhibitor 1 (TIMP1) Biomarker Activity (AID 2283062). As to conditions: primary human foreskin fibroblasts; actives raise or lower the signal. The gist of the method:
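TIMP-1 measured by ELISA 24 h after chemical dosing of primary human skin fibroblasts, with gain or loss fitted relative to DMSO. Parallel SRB staining (560 nm) monitored overt cytotoxicity.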

Read-out in experiment [14]: Monokine induced gamma interferon (MIG), CXCL9 (gene 4283)
The experiment in a line: BSK_hDFCGF_MIG: BioMAP Diversity Plus: hDFCGF Assay for Monokine induced gamma interferon (MIG) Biomarker Activity (AID 2283063). Conditions: primary human foreskin fibroblasts; actives raise or lower the signal. The gist of the method: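 Human primary foreskin fibroblasts in the hDFCGF system, exposed to test chemical for 24 h; MIG measured by ELISA. Bidirectional curve fitting against DMSO negative control as activity baseline.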

Read-out in experiment [15]: Matrix Metallopeptidase 1 (MMP1), MMP1 (gene 4312)
The experiment in a line: BSK_hDFCGF_MMP1: BioMAP Diversity Plus: hDFCGF Assay for Matrix Metallopeptidase 1 (MMP1) Biomarker Activity (AID 2283064). As to conditions: primary human foreskin fibroblasts; actives raise or lower the signal. Put shortly:
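Primary human foreskin fibroblasts in the hDFCGF system were dosed with test chemical, and MMP1 was measured by ELISA 24 h later. Values come from bidirectional curve fitting against the DMSO baseline.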

Read-out in experiment [16]: Vascular cell adhesion molecule 1 (VCAM1), VCAM1 (gene 7412)
The experiment is described as follows: BSK_hDFCGF_VCAM1: BioMAP Diversity Plus: hDFCGF Assay for Vascular cell adhesion molecule 1 (VCAM1) Biomarker Activity (AID 2283065). As to conditions: primary human foreskin fibroblasts; actives raise or lower the signal. Put shortly:
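ELISA readout of VCAM-1 on human dermal fibroblast primary cultures, 24 h after chemical exposure. Gain or loss of signal fitted in both directions against DMSO baseline.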

Read-out in experiment [17]: Plasminogen activator inhibitor-1 (PAI1), SERPINE1 (gene 5054)
The experiment in a line: BSK_hDFCGF_PAI1: BioMAP Diversity Plus: hDFCGF Assay for Plasminogen activator inhibitor-1 (PAI1) Biomarker Activity (AID 2283066). Conditions: primary human foreskin fibroblasts; actives raise or lower the signal. Put shortly:
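Human foreskin fibroblast primary cells, 24 h chemical exposure; PAI-1 measured by ELISA. Bidirectional fitting relative to DMSO; parallel cultures stained with SRB for total protein to flag overt cytotoxicity.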

Read-out in experiment [18]: Interferon-gamma inducible Protein 10 (IP10), CXCL10 (gene 3627)
The experiment in a line: BSK_KF3CT_IP10: BioMAP Diversity Plus: KF3CT Assay for Interferon-gamma inducible Protein 10 (IP10) Biomarker Activity (AID 2283068). As to conditions: primary human keratinocytes with fibroblasts; actives raise or lower the signal. The gist of the method:
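Signal is secreted/surface IP-10 by ELISA in a human primary skin co-culture of keratinocytes and foreskin fibroblasts, taken 24 h post-dosing; DMSO served as negative control.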

Experiment [19] in a line: BSK_KF3CT_SRB: Viability Assessment in the BioMAP Diversity Plus: KF3CT Assay (AID 2283069).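 Also: total protein by sulforhodamine B staining as a cytotoxicity measure; read 24 h after compound addition.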 As to conditions: primary human keratinocytes with fibroblasts. Put shortly:
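Human primary keratinocyte plus foreskin fibroblast co-culture exposed to chemicals for 24 h. Total protein measured by 0.1% sulforhodamine B staining after 10% TCA fixation, read at 560 nm; bidirectional fitting versus DMSO baseline.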

Read-out in experiment [20]: Intercellular Adhesion Molecule 1 (ICAM1), ICAM1 (gene 3383)
The experiment in a line: BSK_KF3CT_ICAM1: BioMAP Diversity Plus: KF3CT Assay for Intercellular Adhesion Molecule 1 (ICAM1) Biomarker Activity (AID 2283067). As to conditions: primary human keratinocytes with fibroblasts; actives raise or lower the signal. Put shortly:
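Cell-surface ICAM-1 was measured by ELISA 24 h after dosing primary human skin keratinocytes co-cultured with fibroblasts. Parallel SRB staining tracked overt cytotoxicity. Gain or loss of signal was fitted relative to DMSO.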

SMILES strings stand for the structures. “And” between values parts separate entries of the source, which are not always exact repeats. Equal values may be shown once. Some compounds were tested as several samples or in several runs, with calls that do not always agree. The source made the active and inactive calls. The calls were made as follows: active = hit-call score of the fitted dose curve at least 0.9, where 1 is the maximum; inactive = score below 0.9.

Consider `C=C(F)C(=O)OC(C(F)(F)F)C(F)(F)F`, for which the result in experiment [1], in experiment [2], in [3], in experiment [4], in [5] and in [6] was inactive. For the same molecule, the result in [7], in experiment [8], in experiment [9], in experiment [10], in experiment [11] and in [12] was inactive. Also, the result in experiment [13], in experiment [14], in experiment [15], in experiment [16], in experiment [17] and in [18] was inactive. For the same molecule, in experiment [19], the result was inactive. Further, the AC50 in experiment [12] was 38.2 µM (active).
As for `O=C1OC2(c3ccc(O)cc3Oc3cc(O)ccc32)c2ccccc21`, the outcome in experiment [1], in [2], in [3], in experiment [4], in [5] and in experiment [6] was inactive. Also, the outcome in [7], in experiment [8], in experiment [9], in experiment [11], in experiment [12] and in [13] was inactive. In addition, the outcome in [14], in experiment [15], in experiment [17], in [18] and in [19] was inactive. Besides, the AC50 in [10] was 20 µM (active).
As for `OCC(F)(OC(F)(F)C(F)(OC(F)(F)C(F)(F)C(F)(F)F)C(F)(F)F)C(F)(F)F` (configuration not stated), the result in [1], in [2], in experiment [3], in experiment [5], in experiment [6] and in experiment [8] was inactive. Also, the outcome in [9] and in experiment [17] was inactive. The concentration at half-maximal activity (AC50) in experiment [4] was 2.4 µM (active) and 2.74 µM (active); in [7] it was 2.23 µM (active) and 1.98 µM (active); in experiment [8] it was 5.4 µM (active); in experiment [9] it was 5.05 µM (active); in experiment [10] it was 4.48 µM (active) and 4.13 µM (active); in experiment [11], 2.34 µM (active) and 1.91 µM (active). Also, the AC50 in [12] is 6.02 µM (active) and 5.36 µM (active); in experiment [13], 3.33 µM (active); in experiment [14], 2.24 µM (active) and 2.52 µM (active); in experiment [15], 4.57 µM (active) and 4.92 µM (active); in [17], 6.18 µM (active); in [20], 4.83 µM (active) and 3.33 µM (active). Besides, the AC50 in experiment [18] is 5.01 µM (active) and 4.55 µM (active); in experiment [19] it was 5.66 µM (active) and 4.19 µM (active).
In the case of `CC(C)(CO)CO`, the outcome in experiment [1], in experiment [2], in [3], in [4], in experiment [5] and in [6] was inactive. Also, the result in experiment [7], in experiment [8], in experiment [9], in experiment [10], in experiment [11] and in [12] was inactive. Further, the outcome in [13], in [14], in experiment [15], in experiment [17], in experiment [18] and in [19] was inactive. In addition, the half-maximal activity concentration (AC50) in experiment [12] was 4.62 µM (active).
With `CC1=CC(C)C(C=O)C(C)C1` (configuration not stated) (tested in a mixture with another compound), the outcome in experiment [1], in experiment [2], in experiment [3], in experiment [4], in experiment [5] and in [6] was inactive. Besides, the result in [7], in [8], in experiment [9], in experiment [10], in [11] and in experiment [12] was inactive. Also, the outcome in [13], in experiment [14], in experiment [15], in experiment [17], in experiment [18] and in experiment [19] was inactive.
